Format in all cases: functional
Assay [1] deals with Plasmodium falciparum. The experiment in a line: GSK_TCMDC: Inhibition of Plasmodium falciparum 3D7 in whole red blood cells, using parasite LDH activity as an index of growth. Test compounds present at 2uM.
In assay [2] the test system is Plasmodium falciparum. The experiment in a line: GSK_TCMDC: Inhibition of Plasmodium falciparum Dd2 in whole red blood cells, using parasite LDH activity as an index of growth. Test compounds present at 2uM.
In assay [3] the test system is HepG2. The experiment in a line: GSK_TCMDC: Percent inhibition of human HepG2 cell line. Test compounds present at 10uM.

Turning to `CCCCN1CCN(CC(O)CNC(=O)Nc2ccc(Cl)cc2)CC1.O=C(O)C(F)(F)F` (stereo unspecified), the Inhibition in assay [1] came to 100%; in assay [2] it was 99%; in assay [3], 17%.
For `Cc1[nH]c2c(NCc3ccc(F)cc3)nccc2c1C`, in that order: 83%, 0% and 63%.
For `O=C(Nc1ccc(C(F)(F)F)cc1)c1ccc(S(=O)(=O)NC2CCN(CC3CCCCC3)CC2)cc1.O=C(O)C(F)(F)F`, in that order: 100%, 20% and 30%.
Consider `Cc1cc(-c2ccc(NC(=O)Nc3ccc4nccc(N5CCN(C)CC5)c4c3)cc2C)cc(C)n1.Cl`, for which the figures for the Inhibition in assay [1], in assay [2] and in assay [3] were 100%, 76% and 0%, respectively.
On the same counts, the results for `Nc1ccc(-c2ccc(NC(=O)Nc3cc(C(F)(F)F)ccc3F)cc2)cn1` are 99%, 39% and 0%.
For `Cc1cc(NC(=O)c2ccco2)ccc1OC1CCN(Cc2ccc(F)cc2)CC1.O=C(O)C(F)(F)F`, in that order: 96%, 93% and 4%.
On the same counts, the results for `CC1(C)N=C(N)N=C(NOCc2ccc(Cl)c(Cl)c2)N1` are 96%, 27% and 5%.
Consider `Cl.O=C(/C=C/c1ccc(F)cc1)NC1CCC(CCN2CCCN(c3ccc(C(F)(F)F)cn3)CC2)CC1` (stereo unspecified), for which the Inhibition came out at 97% in assay [1], 13% in assay [2] and 29% in assay [3].
Turning to `CCC(CC)N1CCN(CC(=O)Nc2ccc([N+](=O)[O-])cc2C(=O)Nc2cccc(OC)c2)CC1`, the Inhibition came out at 100% in assay [1], 35% in assay [2] and 35% in assay [3].
For the compound `O=C(O)c1ccc(-c2c[nH]c3ncc(-c4ccc(Cl)cc4)cc23)cc1`, the results for the Inhibition in assay [1], in assay [2] and in assay [3] were 97%, 99% and 39%, respectively.
With `CCN1CCC(N(CCCCCCCCc2ccc(C(F)(F)F)cc2)C(=O)Cn2c(CCc3cccc(F)c3F)cc(=O)c3ccccc32)CC1.O=C(O)C(O)C(O)C(=O)O`, the Inhibition was 88% in assay [1], 65% in assay [2] and 89% in assay [3].
As for `CC(=NNC(S)=NC(c1ccccc1)c1ccccc1)c1ccccn1`, the figures for the Inhibition in assay [1], in assay [2] and in assay [3] were 98%, 97% and 45%, respectively.
On the same counts, the results for `Cc1cccc2nc(-c3ccc(-c4cccc(CN5CCCC(N)C5)c4)s3)[nH]c12.O=C(O)C(F)(F)F` (stereo unspecified) are 100%, 94% and 17%.
On the same counts, the results for `O=C(NCC1CN(Cc2ccc(N3CCCC3)o2)CCCO1)c1ccc2c(c1)OCO2.O=CO` (stereo unspecified) are 83%, 70% and 0%.
For `CC(=O)Nc1nc(C(=O)Nc2cccc(-c3ccc(-c4nc5cccc(C)c5[nH]4)s3)c2)cs1`, in that order: 100%, 67% and 14%.
On to `CC(C)(C(=O)Nc1ccc(C2CCC(NCC3CC3)CC2)c(Cl)c1)c1ccc(C(F)(F)F)cc1` (stereo unspecified), for which the Inhibition in assay [1] turned out to be 97%; in assay [2], 18%; in assay [3] it was 64%.
On the same counts, the results for `CN1CCC(C(=O)N(Cc2ccc(-c3ccc(CNCCc4ccc(S(C)(=O)=O)cc4)cn3)cc2)Cc2cccc(F)c2)CC1.O=C(O)C(F)(F)F` are 98%, 90% and 10%.
On the same counts, the results for `Cc1ccc(NC(=O)Nc2ccc(Cl)cc2)cc1-c1ccc(C(=O)Nc2ccncc2)cc1` are 99%, 63% and 54%.
Regarding `COc1cc(CNC[C@@H](O)[C@H](Cc2ccccc2)NC(=O)c2cc(OC(C)C)cc(N3CCCCS3(=O)=O)c2)cc(OC)c1.Cl`, the Inhibition was determined as 100% in assay [1], 94% in assay [2] and 7% in assay [3].
On the same counts, the results for `Cl.OCC(CO)(CO)NCc1ccc2c3c(cccc13)-c1ccccc1-2` are 87%, 76% and 73%.
For `Cc1ccc(NC(=O)Nc2ccc(Cl)cc2)cc1-c1cccc(C(=O)Nc2ccc(F)cc2)c1`, in that order: 96%, 52% and 8%.
For `O=C(O)C(F)(F)F.c1cc(-c2ccc(CNCCCN3CCOCC3)cc2)cc(-c2nc3ccccc3[nH]2)c1`, in that order: 100%, 0% and 26%.
On to `COc1cc2c(cc1N1CC(C)NC(C)C1)N(C(=O)c1ccc(-c3ccc(-c4ncc[nH]4)cc3C)cc1)CC2` (stereo unspecified), for which the Inhibition in assay [1] worked out at 98%; in assay [2], 58%; in assay [3], 7%.
Consider `Br.Cc1cccc2c(CON3C(N)=NC(N)=NC3(C)C)cccc12`, for which the Inhibition is given as 94% in assay [1], 94% in assay [2] and 64% in assay [3].
As for `CC(C)(C)c1ccc(-c2csc(NC(=O)CC(c3ccccc3)c3ccccc3)n2)cc1`, the Inhibition in assay [1] amounted to 86%; in assay [2] it was 64%; in assay [3] it was 3%.
For `COc1ccc(C(=O)Nc2ccc(Nc3nc(C)cc(N(C)C)n3)cc2)c(OC)c1`, in that order: 100%, 72% and 34%.
For the compound `CC1CN(c2ccc(NC(=O)c3cccs3)cc2)CCN1Cc1cccc(F)c1.O=C(O)C(F)(F)F` (stereo unspecified), the Inhibition in assay [1] is on record as 96%; in assay [2] it was 96%; in assay [3], 5%.
